# This is a sample that favours compounds with a hit; in the whole collection about 3.8% have one here.
# Nrf2 block = inhibitors of Nrf2 signaling | Potency, µM (top dose mostly 46 µM), for inactives: at the top dose activity change, negative = inhibition, actives largely listed as inhibitors | 2.1% of 360,000 active | AID 504444 | A549 ARE-Fluc reporter, luciferase luminescence, 18-24 h; also: % is scaled to controls: 0 for no effect and ±100 for the full control effect; nearly all actives have a fitted effect of over 60% in size
#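 A549 ARE_Fluc cells (5000/well, 5% FBS OPTI-MEM) pre-incubated 2 h, then treated with compounds 18-24 h at 37C/5% CO2 in concentration-response. CellTiter-Fluor viability read first; BugLite luciferase luminescence after 15 min at room temperature gives Nrf2 activity.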
# HepG2 tox = kills HepG2 cells in TGF-b inhibitor counter-screen | HepG2 CAGA-GFP viability, ATP luminescence, 18 h | Potency, µM (titrated, usually from 46.1 µM), without a hit: at the top dose activity change, negative = cytotoxicity, most hits filed as cytotoxic | 0.76% of 410,000 active | AID 588856
#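 CellTiter-Glo luminescence gave cytotoxicity after 18 hours at 37 degrees C. The cells were HepG2 CAGA-GFP in 1% FBS DMEM, stimulated with 500 pg/mL TGF-beta after compound addition. %Activity was normalised to no-cell wells (complete cell-killing) and DMSO (no toxicity), and curves were fitted and classified.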
# TGFb inhibitor = inhibitors of TGF-b signaling | HepG2 CAGA-GFP TGF-b/SMAD3 reporter, GFP fluorescence, 18 h; TGF-beta stimulated, 500 pg/mL final | Potency, µM (titrated, usually from 46.1 µM), without a hit: top-dose activity, negative = inhibition, hits mostly inhibitors | 1.2% of 410,000 active | AID 588855; also: % is scaled to controls: 0 for no effect and ±100 for the full control effect; nearly all actives have a fitted effect of over 65% in size
#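 Smad-responsive CAGA-GFP expression was quantified in HEPG2 cells exposed to compounds and 500 pg/mL final TGF-beta for 18 h at 37 degrees C; unstimulated wells defined full inhibition.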
# A549 tox = counter-screen for Nrf2 inhibitors: cytotoxicity in A549 cells. 0.16% of 390,000 active. A549 ARE-Fluc cells, CellTiter-Fluor viability, 18-24 h. AID 504648. Potency, µM (doses to about 46 µM), for the others: at the highest dose activity change, negative = cytotoxicity, hits mostly inhibitors; also: % is scaled to controls: 0 for no effect and ±100 for the full control effect
#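 A549 ARE-Fluc cells in 5% FBS OPTI-MEM, 5000 cells/well, rested 2 h then exposed to compounds in concentration-response for 18-24 h at 37 °C. Viability by CellTiter-Fluor fluorescence (Ex 405/Em 525) after 30 min; luciferase luminescence (BugLite, 15 min, RT) read afterwards.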
# ATXN2 expr inh = inhibitors of ATXN2 expression; HEK-293 ATXN2-luciferase reporter, luminescence, 24 h; Potency, µM (top dose mostly 57 µM), for the others: at the highest dose activity change, negative = inhibition, usual class: inhibitors; 0.72% of 360,000 active; AID 1745845; also: % is scaled to controls: 0 for no effect and ±100 for the full control effect; nearly all actives have a fitted effect of over 55% in size
#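 ATXN2-luciferase reporter cells (luciferase flanked by upstream and downstream ATXN2 gene portions) were treated 24 h at 37 °C with compounds at up to 57 uM. SteadyGlo luminescence gave expression; GF-AFC fluorescence gave viability.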
# ATXN viability = reduces viability in counter-screen for ATXN expression inhibitors | 0.49% of 400,000 active | AID 651635 | Potency, µM (top dose mostly 56.7 µM), most hits filed as cytotoxic | S2 cells (HEK-293 line with an ATXN2-luciferase reporter) viability, CellTiter-Fluor protease fluorescence, 24 h; also: nearly all actives have a fitted effect of over 40% in size
# Starred values were filed as active, the others as inactive; i = inactive; ? = inconclusive; · = no result given; [ ] = another dose, or the depositor's remark. Calls follow the shape of the dose curve; as a rule, active = well fitted curve in the direction sought with a large enough effect; inconclusive = small, poorly fitted or top-dose-only effect, or another doubt; inactive = no such curve, though single readings can be large; an effect the other way counts as inactive or inconclusive. Potency is read from the fitted curve at half-maximal effect.
SMILES,Nrf2 block,HepG2 tox,TGFb inhibitor,A549 tox,ATXN2 expr inh,ATXN viability
COc1ccc(OCc2ccc(-c3nc(C#N)c(NCc4cccnc4)o3)o2)cc1,?,-12%,-14%,-15%,-39%,i
CC1(C(=O)N2CCN(c3ccc([N+](=O)[O-])cc3)CC2)CC1(Cl)Cl (stereo unspecified),18µM*,-15%,-25%,-25%,·,?
Nc1c(C(=O)O)ccc2c1C(=O)c1ccccc1C2=O,-3%,-17%,0%,18µM*,1%,?
CCn1c(CNC(=O)COc2ccc(C(C)C)cc2)nnc1SCC(=O)Nc1ccccc1C(C)C,16µM*,-30%,-29%,-22%,-26%,i
O=C(Nc1ccc(S(=O)(=O)N2CCCC2)cc1)c1cnccn1,-15%,5%,-2%,-20%,2%,i
CCOc1ccc(CN(C)Cc2cc(=O)oc3c(C)c(C)ccc23)cc1OC,16µM*,-16%,-32%,-16%,?,?
O=C(N/N=C/c1ccccc1)c1ccc2c(c1)OCO2,1%,-41%,-8%,-2%,-20%,i
COc1ccc(CN2CSC(=S)N(Cc3ccccc3)C2)cc1,6%,11µM*,13µM*,7%,·,7.1µM*
COCC1CCN(C(=O)c2cc(COc3ccc(-n4cncn4)cc3)on2)CC1,10%,3%,0%,2%,-3%,i
CCOC(=O)N1CCN(S(=O)(=O)c2ccc(C(=O)N(CCCN(C)C)c3nc4ccc(CC)cc4s3)cc2)CC1,-23%,-13%,0%,-10%,?,i
S=C1NC[C@H](CC2CCCCC2)N1CC1CCCCC1,?,-22%,?,-1%,32µM*,18µM*
CCn1c(C(=O)Nc2ccsc2C(=O)OC)cc2sc(Cl)cc21,9%,21%,-3%,1%,-5%,i
CN1CCN(CCCNC(=O)Cn2c(-c3cccs3)cc3ccccc32)CC1,2%,4%,-12%,-14%,-8%,i
Cc1cc(OCC(=O)C(C)(C)C)c2c(-c3ccccc3)cc(=O)oc2c1,-8%,-38%,-13%,1%,-4%,i
COc1ccc(-c2csc(NC(=O)C3CC(=O)N(Cc4ccco4)C3)n2)cc1 (stereo unspecified),?,-14%,-11%,1%,-28%,i
CN(C1CCCCC1)S(=O)(=O)c1ccc2c(c1)c(=O)c(C(=O)O)cn2C,·,-3%,-2%,·,·,i
COc1cc(C(=O)Nc2cccc(S(=O)(=O)N3CCCC3)c2)c([N+](=O)[O-])cc1OC,-1%,59%,0%,-2%,-3%,i
Cc1cccn2c(=O)c(C=O)c(Cl)nc12,-9%,-69%,16µM*,0%,?,?
O=C(CSc1ncnc2c1cnn2-c1ccccc1Cl)N1CCN(C(=O)c2ccco2)CC1,15µM*,-12%,-3%,2%,1%,i
C=CC[C@@H](CC(=O)N[C@@H](CO)Cc1ccccc1)C(=O)N[C@H](COC(=O)[C@@H](CC=C)CC(=O)OC(C)(C)C)Cc1c[nH]c2ccccc12,?,-51%,?,?,?,·
c1ccc(COc2ncnc3c2ncn3CCCN2CCN(Cc3cccc4ccccc34)CC2)cc1,·,-116%,?,·,22µM*,?
Cc1nc2ccc(NS(=O)(=O)c3ccc(F)c(F)c3)cc2s1,16µM*,-10%,-9%,3%,-19%,i
O=C1NC(=S)SC1=Cc1ccc2c(c1)OCO2,?,10%,-1%,?,-9%,?
O=[N+]([O-])c1ccc(N2CCN(Cc3ccccc3)CC2)s1,-11%,-13%,-6%,-8%,5%,i
C/C(=C\c1ccccc1F)C(=O)c1c(C)cc(C)[nH]c1=O,-1%,-21%,-15%,1%,-19%,i
SMILES,Nrf2 block,HepG2 tox,TGFb inhibitor,A549 tox,ATXN2 expr inh,ATXN viability
CN(C)S(=O)(=O)c1cccc(NC(=O)COc2ccc(C(=O)c3ccccc3)cc2)c1,?,22µM*,-33%,-8%,-38%,i
COc1ccc(C(=O)C[n+]2cc(Br)cc(Br)c2)cc1,·,-7%,0%,·,·,·
O=C(Nc1ccc(N2CCN(C(=O)c3ccco3)CC2)cc1)c1ccc(Br)cc1,16µM*,-2%,-4%,-11%,·,i
Cc1ccc(/C=C/C(=O)N2CCN(S(=O)(=O)c3ccc(C)c(C)c3)CC2)o1,0%,-21%,10µM*,15%,-19%,i
O=C(Nc1ccc(Oc2ccccc2)nc1)C1CCN(Cc2cccc(F)c2)CC1,18µM*,-24%,-30%,?,-15%,i
COc1cccc(NC(=S)N(CCCN2CCCC2)Cc2cccn2Cc2ccc(Cl)cc2)c1,0%,-178%,?,0%,?,?
C=C(C)c1cccc(C(C)(C)NC(=O)Nc2cc(C)ccn2)c1,15µM*,-17%,11µM*,?,-1%,?
COc1ccc(NC(=O)Cn2nnc(-c3nc(-c4ccncc4)no3)c2N)cc1OC,27%,-2%,·,-4%,·,·
COC(=O)c1ccc(Cn2cnc3c(cnn3-c3ccc(C)c(C)c3)c2=O)o1,23µM*,2%,-7%,-15%,-19%,?
CC(=O)OCC(NC(=O)C(CCCCNC(=O)OCc1ccccc1)NC(=O)OC(C)(C)C)C1OC(n2cc(C)c(=O)[nH]c2=O)C(OC(C)=O)C1OC(C)=O (stereo unspecified),13%,0%,-2%,-6%,·,·
Cc1cc(C)nc(NC(=O)c2ccc([N+](=O)[O-])o2)n1,-11%,-13%,?,-2%,6%,?
Cc1ccn2c(Nc3ccccc3C)c(-c3ccccc3)nc2c1,?,13µM*,-3%,4%,14%,?
CC1(C(=O)NCc2ccccc2Br)CCN1C(=O)CCc1ccc(Cl)cc1Cl (stereo unspecified),·,-16%,?,·,?,?
CCCCCCn1c(=O)n2n(c1=O)C[C@]1(OC(=O)NC3CC3)CN(S(=O)(=O)c3ccc(C)cc3)C[C@]1(O)C2,·,-31%,-22%,·,-24%,?
CC(C)(C)C(=O)CSc1n[nH]c(-c2ccccc2)n1,·,-2%,0%,·,·,·
Oc1ccccc1C1CC(c2cccs2)=NC(c2cccc(Br)c2)N1 (stereo unspecified),1%,-61%,20µM*,0%,51%,i
Cc1cccc(-c2noc(-c3cc(C(C)C)[nH]n3)n2)c1,24%,-61%,?,-1%,·,·
CCCCNC(=O)[C@@H]1CC=C[C@@H]2CCN(Cc3ccc(OC)c(OC)c3)C(=O)[C@@H]21,·,-18%,-15%,·,·,·
